Among the data in PubChem BioAssay AID504810 (National Center for Advancing Translational Sciences (NCATS), 2011) are activity change, negative = inhibition values, retold here.

Hit rate of the full screen: of about 330,000 compounds, about 670 (0.2%) were called active. The entries come from a sample that favours actives as a whole. Unmarked numbers belong to inactive results.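 The calls were made as follows: active = activity change below a set negative limit, meaning inhibition stronger than a set level (cut at about -70% in these data); inconclusive = activity change between two set negative limits; inactive = the rest.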
% is scaled to controls: 0 for no effect and ±100 for the full control effect.

The target of the assay is Thyrotropin receptor (Homo sapiens) (UniProt P16473). Briefly: Antagonists of the Thyroid Stimulating Hormone Receptor: HTS campaign. As to conditions: TSHR-expressing cells, TSH-stimulated cAMP HTRF, 2 h; at 11.5 µM; active compounds read low. The source says: The thyroid-stimulating hormone receptor (TSHR) is a member of the 7 trans-membrane-spanning receptor (7TMR) family of cell surface receptors. TSHR-mediated hyperthyroidism is important in thyroid pathology. The development of small molecule antagonists of TSHR may lead to therapeutic approaches for TSHR-mediated hyperthyroidism caused by constitutively activating mutations or stimulating auto-antibodies associated with Graves' disease. Graves' disease is the leading cause of hyperthyroidism and is caused by autoantibodies that stimulate TSHR (TsAbs) causing thyroid growth and unregulated overproduction of thyroid hormones and existing treatments have liabilities (agranulocytosis). In addition, TSHRs are known to be expressed in multiple extrathyroidal tissues including bone, brain, kidney, testis, fat and cells of the immune system but the role of the TSHR in these tissues is not clear. Therefore, TSHR antagonists/inverse agonists could be used as probes of extrathyroidal TSHR function. Finally, TSHR inverse agonists, which are a subclass of antagonists that inhibit agonist-independent (or basal or constitutive) TSHR signaling, could be used to inhibit TSH-independent signaling in patients with recurrent or metastatic thyroid cancer who are receiving thyroid hormone to suppress TSH. In collaboration between scientist from the NCGC and the NIDDK, a miniaturized HTRF high-throughput screen was developed. It's a cell based assay, where an anti cAMP antibody contains a fluorescent cryptate tag (excitation 337 nm; emission 620 nm) and the acceptor is cAMP-d2 (excitation 620 nm; emission 665 nm). When antibody and cAMP-d2 interact and are excited by a 337 nm light, a FRET occurs resulting in emission at 665 nm. The assay is competition between cAMP-d2 and cAMP (from the cell lysate). The homogeneous protocol allows for one step dispense after stimulation that is automation friendly. NIH Chemical Genomics Center [NCGC] NIH Molecular Libraries Probe Centers Network [MLPCN] MLPCN Grant: MH090855-01 Assay Submitter (PI): Marvin Gerhengorn
Sequence of Thyrotropin receptor (Homo sapiens) (P16473 whole entry, looked up): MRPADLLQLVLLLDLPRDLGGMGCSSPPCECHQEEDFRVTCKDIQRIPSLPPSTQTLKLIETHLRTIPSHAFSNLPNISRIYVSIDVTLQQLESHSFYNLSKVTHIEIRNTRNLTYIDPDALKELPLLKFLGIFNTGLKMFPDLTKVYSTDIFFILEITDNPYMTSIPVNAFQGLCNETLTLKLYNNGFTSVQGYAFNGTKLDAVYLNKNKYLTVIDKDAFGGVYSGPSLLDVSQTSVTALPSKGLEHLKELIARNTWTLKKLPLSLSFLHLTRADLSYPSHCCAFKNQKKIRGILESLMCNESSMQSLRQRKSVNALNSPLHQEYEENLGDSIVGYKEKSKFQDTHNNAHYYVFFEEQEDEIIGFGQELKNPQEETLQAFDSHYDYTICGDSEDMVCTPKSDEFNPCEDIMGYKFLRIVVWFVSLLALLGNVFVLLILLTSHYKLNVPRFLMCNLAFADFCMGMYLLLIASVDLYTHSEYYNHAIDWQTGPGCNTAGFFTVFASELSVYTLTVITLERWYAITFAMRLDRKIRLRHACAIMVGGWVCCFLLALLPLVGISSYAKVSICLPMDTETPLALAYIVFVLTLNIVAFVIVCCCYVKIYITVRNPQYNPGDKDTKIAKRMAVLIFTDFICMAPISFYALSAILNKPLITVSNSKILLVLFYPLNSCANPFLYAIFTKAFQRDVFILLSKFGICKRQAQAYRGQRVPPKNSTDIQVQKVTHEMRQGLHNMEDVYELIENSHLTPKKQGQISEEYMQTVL
1. 3ul of 200 TSHR freshly harvested cells/well are dispensed into a 1536 TC-treated white solid bottom plate. 2. Through pintool addition, 23nl of compounds and control in 100% DMSO are added to the plate. 3. Then 1ul of EC80 TSH (4nM final) is added to the plate. 4. Assay is incubated at 37 deg C for 2 hours. 5. 2ul of cAMP antibody diluted 1:20 in lysis buffer is added. 6. Immediately following, 2ul of d2 diluted 1:20 in HBSS is added seperately. 7. The assay is incubated for 30 minutes at ambient room temperature. 8. The result is obtained by using a ViewLux read-out with HTRF settings.
As to `COC(=O)C1=C(c2ccc(-c3ccccc3)c(F)c2)C[C@@H]2CC[C@H]1N2C(=O)NCc1ccc(F)cc1`, the activity change, negative = inhibition is -85% (active).

For `CC(=O)c1c(O)c(C)c(O)c(Cc2c(O)c3c(c(C(=O)/C=C/c4ccccc4)c2O)OC(C)(C)C=C3)c1O`, the activity change, negative = inhibition is -26.9%.

As for `C[C@]12CC[C@H](O)C[C@H]1CC[C@@H]1C2CC[C@]2(C)[C@@H](C3=CC(=O)OC3)[C@@H](O)C[C@]12O` (stereo not given in full), the activity change, negative = inhibition is -81.8% (active).

On to `C[C@]12CCC3C(CC[C@H]4C[C@@H](O)CC[C@]34C)C1CC[C@@H]2O` (stereo not given in full), for which the activity change, negative = inhibition is 3.15%.

Turning to `CCOC(=O)c1ncn2c1[C@@H]1CCCN1C(=O)c1cc(OC)ccc1-2`, the activity change, negative = inhibition was -12.5%.

Turning to `c1ccc2c(c1)[I+]c1ccccc1-2`, the activity change, negative = inhibition was -36.8%.

Regarding `C[C@]12CCC3C(CC[C@H]4C[C@@H](O)CC[C@]34C)C1C[C@@H](O)[C@H]2O` (stereo not given in full), the activity change, negative = inhibition is 2.4%.

Consider `COC(=O)C1=C(c2ccc(F)cc2OCc2ccccc2)C[C@@H]2CC[C@H]1N2C(=O)NCc1ccc(Cl)cc1`, for which the activity change, negative = inhibition is -10%.

Turning to `COC(=O)C1=C(c2cccc(OCc3ccccc3)c2)C[C@@H]2CC[C@H]1N2C(=O)NCc1ccc(Br)cc1`, the activity change, negative = inhibition was -5.89%.

Consider `CC(=O)NBr`, for which the activity change, negative = inhibition was -6.86%.
